# In ChEMBL document CHEMBL4513135, “CO-ADD screening of IQOG CSIS (Spain) compounds”:
# Values joined by “and” are separate entries in the source; they are usually repeats but may differ in a detail not shown here. Equal values may be shown once. Results with a measured potency or affinity are listed apart.
# Legend:
# [1] = system: Klebsiella pneumoniae; conditions: Concentration 32 ug.mL-1, ASSAY_TEST Inhibition of Bacterial Growth, detection method Absorption (OD600), MEDIA CAMHB, plate type 384well, NBS, CORNING #3640, time 18 hr
# [2] = system: Candida albicans; conditions: 32 ug/mL
# [3] = system: Cryptococcus neoformans; conditions: Concentration 32 ug.mL-1, ASSAY_TEST Inhibition of Fungal Growth, detection method Resazurin, Absorption (OD600-OD570), plate type 384well, NBS, CORNING #3640
Structure (SMILES),Inhibition [1],Inhibition [2],Inhibition [3],Inhibition ([1]; 32 ug/mL),Inhibition ([3]; 32 ug/mL)
CC1CC(=O)Nc2nc3c(c(N)c21)CCCC3 (configuration not stated),14.16%,2.93%,-54.55%,–,–
Nc1c2c(nc3ccccc13)CCN(Cc1ccccc1)C2,4.75%,-0.35%,-78.39%,–,–
Cc1ccc(C=C(C#N)C#N)cc1,9.23%,0.34%,-5.46%,–,–
O=C(CBr)NCc1ccccc1,15.98%,10.2%,6.35%,–,–
COc1cc(C2C(C#N)=C(N)Oc3c2ccc2ccccc32)cc(OC)c1OC (configuration not stated),3.14%,-0.44%,-3.68%,–,–
N#CCC(=O)c1ccccc1,12.74%,10.4%,-3.25%,–,–
Nc1c2c(nc3c1C(c1ccccc1)CC(=O)N3)CCCC2 (configuration not stated),11.64%,1%,-63.29%,–,–
O=C(N1[C@H]2CC[C@@H]1C(c1nnn[nH]1)C2)C(F)(F)F (some centres not stated),13.67%,1.81%,-32.17%,–,–
CCOc1nc2nc(C)c(C(=O)O)cc2c(-c2ccccc2)c1C#N,7.3%,1.34%,-54.07%,–,–
N#Cc1cc(C#N)c(N2C3CCC2CC3)nc1N,-5.68%,3.02%,-1.32%,–,–
N#CC(C#N)=Cc1ccc(Cl)cc1,17.25%,0.02%,-1.11%,–,–
NNC(=O)c1cccnc1 [NICOTINIC ACID HYDRAZIDE],3.91%,1.56%,-4.91%,–,–
Cc1ccc(S(=O)(=O)N2[C@H]3CC[C@@H]2CC3)cc1,13.85%,3.38%,-10.99%,–,–
C#CCN1CCc2nc3ncccc3c(N)c2C1.Cl,8.58%,2.69%,-56.71%,–,–
C#CCN1CCc2nc3nc(Cl)c(C#N)cc3c(N)c2C1,7.38%,0.36%,-89.58%,–,–
CN1CC=C(c2cccn2C)CC1,7.84%,3.67%,-4.6%,–,–
OCC(Cc1cnc[nH]1)NCc1ccccc1 (configuration not stated),4.01%,0.31%,1.68%,–,–
NNCCCc1c[nH]c2ccccc12.O=C(O)/C=C/C(=O)O,10.99%,1.63%,4.26%,–,–
CN(C)C(=O)Oc1ccc(CCl)c2cccnc12,13.45%,4.55%,-46.72%,–,–
CCOC(=O)C1=C(OC)OC(=O)CC1c1ccccc1 (configuration not stated),18.96%,1.67%,-58.88%,–,–

Structure (SMILES),Inhibition [1],Inhibition [2],Inhibition [3],Inhibition ([1]; 32 ug/mL),Inhibition ([3]; 32 ug/mL)
C#CCN(C)Cc1cc2cc(OCc3ccc(OC(=O)N(C)C)c4ncccc34)ccc2n1C,-0.57%,1.92%,-64.25%,–,–
COc1ccc2c(c1)cc(C[N+](C)(C)C)n2C.[I-],16.42%,1%,-0.09%,–,–
C#CCN1CCc2nc(N)c(C#N)c(-c3ccccc3)c2C1,–,1.84% and 1.59%,–,13.26% and 8.28%,-44.69% and -39.47%
CCOC(=O)c1cn(Cc2ccccc2)c2ccccc12,3.42%,-1.33%,-2.24%,–,–
CCOC(=O)C1=C(C)OC(=O)CC1c1ccccc1 (configuration not stated),8.11%,4.72%,-25.58%,–,–
Cl.ClCCN1CCCC1,3.45%,5.34%,-1.83%,–,–
C#CCN(C)Cc1cc2cc(OCCCC3CCN(Cc4ccc(OC(=O)N(C)C)c5ncccc45)CC3)ccc2n1C,4.78%,5.51%,-77.63%,–,–
C#CCN1CCc2nc3nc(OC)c(C#N)cc3c(N)c2C1,9.96%,0.5%,-73.36%,–,–
NNC(=O)c1cn(Cc2ccccc2)c2ccccc12,10.74%,0.77%,3.84%,–,–
Cc1ccccc1C=C(C#N)C#N,-3.33%,-0.55%,-4.61%,–,–
Cc1nc(N)c(C#N)cc1C(=O)O,-3.56%,1.23%,-34.98%,–,–
CCOC(=O)c1cc2cc(OC(=O)NC3CCN(Cc4ccccc4)CC3)ccc2[nH]1,1.99%,0.56%,-41.14%,–,–
C#CCN(C)Cc1cc2cc(OC(=O)N(C)C)ccc2n1C,-2.9%,3.66%,-26.57%,–,–
[N-]=[N+]=NCC(=O)c1ccc(Br)cc1,7.99%,3.1%,-9.49%,–,–
COc1ccc(C=C(C#N)C#N)cc1OC,6.42%,0.87%,-1.94%,–,–
CCOC(=O)C1=C(C)NC(=O)CC1c1ccccc1 (configuration not stated),18.92%,2.43%,-58.04%,–,–
CNCc1cn(C)c2ccc(OC)cc12.Cl,11.42%,1.37%,-1.31%,–,–
Cl.ClCCN1CCCCC1,11.31%,4.96%,-9.27%,–,–
CN1CC=C(c2cccn2C)CC1.Cl,8.46%,3.38%,-2.75%,–,–
